Holding throughout (test): NCI-60 one-dose screen, 48 h (100 = growth as untreated, 0 = no growth, -100 = all killed)
The test system of one experiment is A549/ATCC NSCLC. The following applies: 10 µM unless noted.
Another experiment deals with COLO 205 colon. Conditions: 10 µM.
For another experiment, the system named is MALME-3M melanoma. The following applies: 10 µM unless noted.
Another experiment concerns RXF 393 renal. The following applies: 10 µM unless noted.
Another experiment concerns UACC-257 melanoma. Conditions: 10 µM unless noted.
The next experiment concerns HT29 colon. Conditions: 10 µM unless noted.
The subject of another experiment is U251 CNS. The following applies: 10 µM unless noted.
A further experiment has as its system SK-MEL-2 melanoma. The following applies: 10 µM unless noted.
The test system of a further experiment is SN12C renal. Conditions: 10 µM unless noted.
Another experiment relates to UO-31 renal. The following applies: 10 µM unless noted.
In another experiment the test system is CAKI-1 renal. Conditions: 10 µM unless noted.
For a further experiment, the system named is A498 renal. The following applies: 10 µM unless noted.
For the next experiment, the system named is HL-60(TB) leukemia. Conditions: 10 µM unless noted.
A further experiment concerns OVCAR-8 ovarian. Conditions: 10 µM unless noted.
For a further experiment, the system named is OVCAR-4 ovarian. The following applies: 10 µM unless noted.
The next experiment has as its system SK-OV-3 ovarian. The following applies: 10 µM unless noted.
The test system of a further experiment is HS 578T breast. Conditions: 10 µM unless noted.
In a further experiment the test system is T-47D breast. The following applies: 10 µM unless noted.
The next experiment has as its system BT-549 breast. The following applies: 10 µM.
Another experiment has as its system MDA-MB-435 melanoma. The following applies: 10 µM unless noted.

Compounds without any hit were thinned out: in the full panel of roughly 83,000, 20% have a hit.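 Growth was measured after 48 h exposure to one concentration of compound in 96-well plates. Values under 10 count as active.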 Values without a mark were called inactive. Calls of active or inactive are those of the source.

On to `OB([O][Hg][c]1ccccc1)[O][Hg][c]1ccccc1`, for which the growth with A549/ATCC NSCLC was 24%; in the experiment with COLO 205 colon, -100% (active); in the experiment with MALME-3M melanoma, -88.1% (active); in the experiment on RXF 393 renal, -94.3% (active); in the experiment with UACC-257 melanoma it was -98.3% (active); in the experiment on HT29 colon, -55.8% (active). Further, the growth with U251 CNS is -82.4% (active); in the experiment with SK-MEL-2 melanoma, -74.9% (active); in the experiment with SN12C renal, -99.6% (active); in the experiment on UO-31 renal it was -94.1% (active); in the experiment on CAKI-1 renal, -92.4% (active); in the experiment on A498 renal, -31.2% (active). The growth in the experiment with HL-60(TB) leukemia is -53.3% (active); in the experiment on OVCAR-8 ovarian it was -97.1% (active); in the experiment with OVCAR-4 ovarian, 7.38% (active); in the experiment with SK-OV-3 ovarian, -62.7% (active); with HS 578T breast it was -5.59% (active); with T-47D breast it was -42.4% (active). In addition, the growth in the experiment on BT-549 breast was -91.5% (active); with MDA-MB-435 melanoma, -84% (active).

As for `CN1C(=O)NC(=O)C(N=Nc2ccc(Cl)cc2)C1=O` (stereo not drawn), the growth in the experiment on A549/ATCC NSCLC is 101%; in the experiment on COLO 205 colon, 137%; in the experiment on MALME-3M melanoma, 134%; in the experiment with RXF 393 renal, 107%; in the experiment with UACC-257 melanoma, 105%; with HT29 colon, 99.1%. Further, the growth with U251 CNS is 108%; in the experiment on SK-MEL-2 melanoma, 117%; in the experiment with SN12C renal, 103%; in the experiment with UO-31 renal it was 104%; with A498 renal, 60.9%; with HL-60(TB) leukemia, 90.7%. Further, the growth in the experiment on OVCAR-8 ovarian is 104%; with SK-OV-3 ovarian, 120%; with HS 578T breast it was 114%; with T-47D breast, 101%; with BT-549 breast, 80.3%; in the experiment with MDA-MB-435 melanoma, 95.7%.

`CCOC(=O)c1cnc(SCc2ccc(Cl)c(Cl)c2)nc1N1CC1`: the growth in the experiment on A549/ATCC NSCLC is 50%; with COLO 205 colon, 67.8%; in the experiment with MALME-3M melanoma, 68.6%; in the experiment on RXF 393 renal it was 66.6%; in the experiment with UACC-257 melanoma, 79%; in the experiment with HT29 colon, 31.2%. The growth in the experiment on U251 CNS was 49%; in the experiment on SK-MEL-2 melanoma it was 66.2%; in the experiment on SN12C renal it was 58.4%; in the experiment on UO-31 renal it was 34.7%; with CAKI-1 renal it was 31.1%; with A498 renal, 44.3%. In addition, the growth with HL-60(TB) leukemia was 56.8%; in the experiment on OVCAR-8 ovarian, 51.6%; in the experiment with OVCAR-4 ovarian, 53.6%; in the experiment with SK-OV-3 ovarian, 74.6%; in the experiment with HS 578T breast, 59.3%; with T-47D breast, 58.6%. Besides, the figures for the growth in the experiment on BT-549 breast and with MDA-MB-435 melanoma were 52.6% and 10.5%, respectively.

On to `Cc1ccc(C[As+](c2ccccc2)(c2ccccc2)c2ccccc2)cc1`, for which the growth in the experiment with A549/ATCC NSCLC is 7.2% (active); with COLO 205 colon, -55.7% (active); in the experiment on MALME-3M melanoma, 25%; in the experiment on RXF 393 renal it was 8.64% (active); with UACC-257 melanoma, -17.5% (active); in the experiment with HT29 colon, -3.93% (active). Also, the growth was 10.9% in the experiment with U251 CNS; -16.9% (active) in the experiment with SK-MEL-2 melanoma; 3.83% (active) with SN12C renal; 69% with UO-31 renal; 60.1% in the experiment on CAKI-1 renal; -11% (active) with A498 renal. Moreover, the growth is -26.8% (active) in the experiment with HL-60(TB) leukemia; 9.13% (active) in the experiment on OVCAR-8 ovarian; 23.6% with OVCAR-4 ovarian; -4.76% (active) with SK-OV-3 ovarian; 21% in the experiment on HS 578T breast; -3.86% (active) in the experiment on T-47D breast. Also, the growth with BT-549 breast was -4.76% (active); in the experiment on MDA-MB-435 melanoma, -10.3% (active).

Take `N#CC1=C(N)Oc2cc3c(cc2C1c1cccs1)OCO3` (stereo not drawn): the growth in the experiment on A549/ATCC NSCLC was 36.8%; with COLO 205 colon, -7.45% (active); in the experiment with MALME-3M melanoma, 40%; in the experiment with RXF 393 renal, -5.68% (active); in the experiment on UACC-257 melanoma it was 60.8%; in the experiment on HT29 colon, 8.98% (active). Further, the growth is 25.4% with U251 CNS; 21.2% in the experiment with SK-MEL-2 melanoma; 52.7% in the experiment on SN12C renal; 49.2% with UO-31 renal; 43.4% in the experiment on CAKI-1 renal; 7.63% (active) in the experiment with A498 renal. Also, the growth in the experiment with HL-60(TB) leukemia was -28.6% (active); in the experiment on OVCAR-8 ovarian, 35.1%; in the experiment with OVCAR-4 ovarian it was 52.8%; in the experiment with SK-OV-3 ovarian, 7.21% (active); with HS 578T breast, 24.6%; in the experiment on T-47D breast it was 42.8%. Also, in the experiment with BT-549 breast, the growth was 44.6%.

As for `CC12CCC(=O)C=C1C(O)CC1C2CCC2(C)C(O)CCC12` (stereo not drawn), the growth is 101% with A549/ATCC NSCLC; 112% with COLO 205 colon; 95.9% in the experiment with MALME-3M melanoma; 113% with RXF 393 renal; 95% in the experiment on UACC-257 melanoma; 108% with HT29 colon. The growth in the experiment with U251 CNS is 97.3%; in the experiment on SK-MEL-2 melanoma, 105%; in the experiment with SN12C renal, 105%; in the experiment with UO-31 renal it was 87.1%; in the experiment with CAKI-1 renal, 102%; with A498 renal, 89.6%. Further, the growth with HL-60(TB) leukemia was 101%; in the experiment with OVCAR-8 ovarian it was 105%; in the experiment on OVCAR-4 ovarian it was 104%; with SK-OV-3 ovarian, 115%; in the experiment on HS 578T breast, 104%; in the experiment on T-47D breast it was 112%. Also, the growth with BT-549 breast was 117%; with MDA-MB-435 melanoma, 112%.

For `Cc1cc(N(CCCl)CCCl)ccc1C=Nc1ccc2ccccc2c1`, the growth is 69.8% with A549/ATCC NSCLC; 87.4% in the experiment on COLO 205 colon; 84.9% with MALME-3M melanoma; 71.5% with RXF 393 renal; 37.8% in the experiment on UACC-257 melanoma; 92% in the experiment with HT29 colon. Moreover, the growth in the experiment on U251 CNS was 63%; in the experiment with SK-MEL-2 melanoma it was 145%; with SN12C renal, 49.7%; in the experiment on UO-31 renal it was 50.8%; in the experiment on CAKI-1 renal, 1.75% (active); with A498 renal it was -77.9% (active). Further, the growth in the experiment on HL-60(TB) leukemia was 46%; in the experiment on OVCAR-8 ovarian, 72.7%; with OVCAR-4 ovarian, 83.5%; with SK-OV-3 ovarian, 80.9%; with T-47D breast, 5.25% (active); in the experiment on BT-549 breast, 86.1%. For the same molecule, the growth in the experiment on MDA-MB-435 melanoma was 90.6%.

For `N#[N+]c1cnc([O-])[nH]c1=O`, the growth is 94.2% in the experiment with COLO 205 colon; 105% with MALME-3M melanoma; 75.8% in the experiment on UACC-257 melanoma; 105% in the experiment with HT29 colon; 98.3% in the experiment on U251 CNS; 96.7% in the experiment with SK-MEL-2 melanoma. Besides, the growth in the experiment with SN12C renal was 84.9%; in the experiment with UO-31 renal, 39%; with CAKI-1 renal it was 94.3%; with A498 renal, 85.9%; in the experiment with HL-60(TB) leukemia it was 67.4%; in the experiment with OVCAR-4 ovarian, 100%. Also, the growth in the experiment on SK-OV-3 ovarian was 94%; in the experiment on HS 578T breast, 83.5%; in the experiment on T-47D breast it was 101%; in the experiment on BT-549 breast, 114%; with MDA-MB-435 melanoma, 106%.

Source of the values: PubChem BioAssay (NCI).
